# Test results published in the supplement of paper PMC10849652.
# Targets with a hit are over-represented here; the source holds about 8,800 in all. About 0.5% of all pairs of compound and target were hits. Unmarked numbers belong to inactive results.
# Compound: CC1=C(C(CC(=O)N1)C2=CC=C(C=C2)C(F)(F)F)C(=O)NC3=C(C=C4C(=C3)C=NN4)F
# Test: log2 fold change, soluble protein after heating vs DMSO (PISA); higher = thermal stabilisation; K562 lysate, 10 uM; active = over 0.2 and 3.5 SD of the protein, either way, in both replicates (recomputed)
# Procedure, shortened: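 Thermal stability, expressed as log-two fold change relative to solvent controls, is given from duplicates. Crude K562 extract in PBS pH 7.4 with 1 mM MgCl2, at 1 mg/mL protein, was treated with 10 μM compound for 30 min and heated in aliquots for 3 min across 48°C-58°C. After pooling, adjustment to 0.5% NP-40 at 4°C and centrifugation at 21,000xg for 90 min, supernatant protein was measured by TMTpro 16plex LC-MS/MS with channel sums equalised.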
# UniProt Q02750, sequence (Q02750 whole entry, looked up): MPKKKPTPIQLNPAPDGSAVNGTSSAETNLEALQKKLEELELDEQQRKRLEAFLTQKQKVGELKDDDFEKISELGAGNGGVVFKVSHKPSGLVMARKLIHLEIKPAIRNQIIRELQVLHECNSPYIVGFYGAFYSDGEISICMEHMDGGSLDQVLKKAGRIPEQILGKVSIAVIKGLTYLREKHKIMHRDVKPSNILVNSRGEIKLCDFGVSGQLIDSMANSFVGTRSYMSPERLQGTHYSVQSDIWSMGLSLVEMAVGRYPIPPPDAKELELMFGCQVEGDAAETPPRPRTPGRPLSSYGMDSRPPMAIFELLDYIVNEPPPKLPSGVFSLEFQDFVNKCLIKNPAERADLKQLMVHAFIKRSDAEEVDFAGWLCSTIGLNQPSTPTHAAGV
# UniProt P49917, sequence (P49917 whole entry, looked up): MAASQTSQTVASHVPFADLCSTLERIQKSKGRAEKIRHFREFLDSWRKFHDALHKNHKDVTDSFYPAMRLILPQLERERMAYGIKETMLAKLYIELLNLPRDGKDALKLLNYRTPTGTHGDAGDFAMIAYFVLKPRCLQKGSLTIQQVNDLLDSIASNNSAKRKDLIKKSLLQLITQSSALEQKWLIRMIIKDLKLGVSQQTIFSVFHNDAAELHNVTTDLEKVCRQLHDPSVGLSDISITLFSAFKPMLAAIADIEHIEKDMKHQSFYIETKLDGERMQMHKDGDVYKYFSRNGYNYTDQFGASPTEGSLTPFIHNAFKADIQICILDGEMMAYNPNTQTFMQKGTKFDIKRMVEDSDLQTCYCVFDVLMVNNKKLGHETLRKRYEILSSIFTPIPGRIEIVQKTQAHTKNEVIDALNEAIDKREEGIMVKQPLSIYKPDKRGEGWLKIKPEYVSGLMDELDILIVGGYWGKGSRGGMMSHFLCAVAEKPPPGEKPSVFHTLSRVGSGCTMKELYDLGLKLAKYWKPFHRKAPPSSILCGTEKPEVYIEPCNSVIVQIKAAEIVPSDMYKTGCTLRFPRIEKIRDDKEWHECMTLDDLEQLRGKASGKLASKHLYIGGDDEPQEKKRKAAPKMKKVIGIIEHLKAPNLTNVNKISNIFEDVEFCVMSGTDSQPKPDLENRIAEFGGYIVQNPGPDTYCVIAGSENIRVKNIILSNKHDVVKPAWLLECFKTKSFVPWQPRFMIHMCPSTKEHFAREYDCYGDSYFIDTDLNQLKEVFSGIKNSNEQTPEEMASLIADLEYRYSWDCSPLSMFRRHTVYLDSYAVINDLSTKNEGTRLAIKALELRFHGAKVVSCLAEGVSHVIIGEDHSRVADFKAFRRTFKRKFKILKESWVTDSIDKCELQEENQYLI
# UniProt Q8WVR3, sequence (Q8WVR3 whole entry, looked up): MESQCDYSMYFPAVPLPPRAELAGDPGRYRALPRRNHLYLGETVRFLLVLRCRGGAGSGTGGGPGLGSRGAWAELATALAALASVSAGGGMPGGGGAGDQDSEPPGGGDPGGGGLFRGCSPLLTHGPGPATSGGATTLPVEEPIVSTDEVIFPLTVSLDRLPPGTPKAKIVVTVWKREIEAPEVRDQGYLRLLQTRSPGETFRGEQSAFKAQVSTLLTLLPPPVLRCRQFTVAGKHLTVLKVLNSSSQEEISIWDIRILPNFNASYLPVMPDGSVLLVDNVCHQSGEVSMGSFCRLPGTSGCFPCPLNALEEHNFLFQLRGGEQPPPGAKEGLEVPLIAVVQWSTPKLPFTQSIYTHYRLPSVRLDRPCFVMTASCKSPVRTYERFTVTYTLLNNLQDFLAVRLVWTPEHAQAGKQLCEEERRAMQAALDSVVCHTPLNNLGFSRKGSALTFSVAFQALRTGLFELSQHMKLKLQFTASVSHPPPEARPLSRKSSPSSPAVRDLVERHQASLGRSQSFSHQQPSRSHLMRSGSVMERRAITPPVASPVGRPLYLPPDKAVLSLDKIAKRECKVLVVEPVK
# UniProt Q9H8H3, sequence (Q9H8H3 whole entry, looked up): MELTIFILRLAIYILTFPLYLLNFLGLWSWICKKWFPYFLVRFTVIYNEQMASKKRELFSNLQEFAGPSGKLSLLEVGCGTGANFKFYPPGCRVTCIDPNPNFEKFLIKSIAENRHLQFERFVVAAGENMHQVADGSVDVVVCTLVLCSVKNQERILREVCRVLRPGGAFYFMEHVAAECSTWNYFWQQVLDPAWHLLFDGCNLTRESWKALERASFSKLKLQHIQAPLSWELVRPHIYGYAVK
# UniProt P45984, sequence (P45984 whole entry, looked up): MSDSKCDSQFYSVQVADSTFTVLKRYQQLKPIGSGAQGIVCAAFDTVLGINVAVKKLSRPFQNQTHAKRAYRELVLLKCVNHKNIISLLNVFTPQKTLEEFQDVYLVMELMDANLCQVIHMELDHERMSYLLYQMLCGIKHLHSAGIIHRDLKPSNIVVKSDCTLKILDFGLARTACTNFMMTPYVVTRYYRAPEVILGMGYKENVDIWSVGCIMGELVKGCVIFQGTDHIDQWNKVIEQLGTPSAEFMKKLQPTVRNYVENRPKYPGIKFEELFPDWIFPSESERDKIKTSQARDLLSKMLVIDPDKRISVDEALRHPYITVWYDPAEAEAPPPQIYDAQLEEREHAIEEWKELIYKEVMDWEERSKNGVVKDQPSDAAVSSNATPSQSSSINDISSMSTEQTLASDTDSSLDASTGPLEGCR
# UniProt P49137, sequence (P49137 whole entry, looked up): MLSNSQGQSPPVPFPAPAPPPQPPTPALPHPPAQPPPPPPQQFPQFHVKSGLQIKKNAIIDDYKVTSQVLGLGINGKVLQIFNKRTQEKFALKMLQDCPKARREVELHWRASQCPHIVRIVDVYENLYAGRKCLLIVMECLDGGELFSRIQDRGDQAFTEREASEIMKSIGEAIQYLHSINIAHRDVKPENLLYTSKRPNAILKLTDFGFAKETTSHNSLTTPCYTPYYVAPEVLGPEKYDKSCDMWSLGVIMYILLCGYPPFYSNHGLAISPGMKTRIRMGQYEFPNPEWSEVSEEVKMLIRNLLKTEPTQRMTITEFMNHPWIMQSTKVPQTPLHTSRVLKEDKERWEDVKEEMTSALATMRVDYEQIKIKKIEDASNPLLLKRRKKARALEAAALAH
# UniProt Q99661, sequence (Q99661 whole entry, looked up): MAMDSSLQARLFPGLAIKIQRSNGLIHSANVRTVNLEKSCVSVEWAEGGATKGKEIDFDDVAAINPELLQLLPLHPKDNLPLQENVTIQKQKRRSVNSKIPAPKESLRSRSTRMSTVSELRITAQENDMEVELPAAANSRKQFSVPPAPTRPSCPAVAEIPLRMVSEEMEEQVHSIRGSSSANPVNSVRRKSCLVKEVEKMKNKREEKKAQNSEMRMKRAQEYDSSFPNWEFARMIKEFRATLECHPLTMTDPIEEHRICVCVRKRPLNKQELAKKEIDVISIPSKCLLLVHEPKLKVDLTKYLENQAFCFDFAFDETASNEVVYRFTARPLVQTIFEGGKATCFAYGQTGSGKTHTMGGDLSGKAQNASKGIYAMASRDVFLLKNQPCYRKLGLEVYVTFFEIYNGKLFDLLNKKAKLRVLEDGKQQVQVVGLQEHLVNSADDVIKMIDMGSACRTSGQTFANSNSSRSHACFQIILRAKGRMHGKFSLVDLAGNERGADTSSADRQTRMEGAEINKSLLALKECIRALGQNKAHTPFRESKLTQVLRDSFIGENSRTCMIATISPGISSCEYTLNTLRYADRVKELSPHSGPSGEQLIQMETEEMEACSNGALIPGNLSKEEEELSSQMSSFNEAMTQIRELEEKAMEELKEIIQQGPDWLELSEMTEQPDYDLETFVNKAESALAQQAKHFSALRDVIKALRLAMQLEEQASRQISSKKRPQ
# UniProt Q9UBU8, sequence (Q9UBU8 whole entry, looked up): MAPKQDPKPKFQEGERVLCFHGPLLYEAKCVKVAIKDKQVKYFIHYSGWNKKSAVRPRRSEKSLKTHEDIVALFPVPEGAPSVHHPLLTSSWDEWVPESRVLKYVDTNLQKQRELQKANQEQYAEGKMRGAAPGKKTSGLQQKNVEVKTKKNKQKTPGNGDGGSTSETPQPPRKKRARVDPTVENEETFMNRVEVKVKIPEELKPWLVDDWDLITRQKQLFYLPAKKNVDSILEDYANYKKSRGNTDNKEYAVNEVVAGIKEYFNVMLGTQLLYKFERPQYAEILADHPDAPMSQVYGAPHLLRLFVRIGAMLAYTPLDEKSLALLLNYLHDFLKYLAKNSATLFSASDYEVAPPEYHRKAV
# UniProt Q9H9A6, sequence (Q9H9A6 whole entry, looked up): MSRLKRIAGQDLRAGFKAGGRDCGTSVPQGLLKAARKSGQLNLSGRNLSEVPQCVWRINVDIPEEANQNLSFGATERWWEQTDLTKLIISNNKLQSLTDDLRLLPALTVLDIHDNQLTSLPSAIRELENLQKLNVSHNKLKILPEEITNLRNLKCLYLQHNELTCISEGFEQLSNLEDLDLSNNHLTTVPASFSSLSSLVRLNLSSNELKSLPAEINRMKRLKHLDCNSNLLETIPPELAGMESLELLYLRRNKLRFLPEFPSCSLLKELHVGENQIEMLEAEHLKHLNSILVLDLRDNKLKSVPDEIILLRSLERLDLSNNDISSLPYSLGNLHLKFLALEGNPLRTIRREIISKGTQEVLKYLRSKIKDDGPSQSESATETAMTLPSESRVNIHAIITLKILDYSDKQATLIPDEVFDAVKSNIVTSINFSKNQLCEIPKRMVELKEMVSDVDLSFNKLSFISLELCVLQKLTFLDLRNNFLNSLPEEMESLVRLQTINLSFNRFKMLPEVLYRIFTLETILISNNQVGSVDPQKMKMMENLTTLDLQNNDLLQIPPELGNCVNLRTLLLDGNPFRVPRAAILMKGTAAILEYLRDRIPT
# UniProt Q9NWR8, sequence (Q9NWR8 whole entry, looked up): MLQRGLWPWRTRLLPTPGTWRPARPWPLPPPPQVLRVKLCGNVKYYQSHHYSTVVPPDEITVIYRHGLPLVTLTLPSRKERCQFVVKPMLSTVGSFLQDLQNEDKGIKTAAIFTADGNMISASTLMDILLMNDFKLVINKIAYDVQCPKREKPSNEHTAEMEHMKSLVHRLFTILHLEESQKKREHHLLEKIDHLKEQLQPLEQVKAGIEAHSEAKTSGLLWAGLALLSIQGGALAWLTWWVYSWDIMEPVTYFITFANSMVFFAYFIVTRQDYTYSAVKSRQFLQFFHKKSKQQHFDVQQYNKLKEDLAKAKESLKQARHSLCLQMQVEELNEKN
row,Target,log2 fold change
1,MARK2 (UniProt E9PC69),-0.012
2,MICU1 isoform 3 (UniProt Q9BPX6),0
3,MED12 isoform 2 (UniProt Q93074),0.009
4,LYAR (UniProt Q9NX58),0.03
5,MLH1 (UniProt P40692),0.017
6,MIPEP (UniProt Q99797),-0.001
7,MAD2L1BP isoform 3 (UniProt Q15013),0.107
8,LIG4 (UniProt P49917),-0.016
9,MCUB (UniProt Q9NWR8),0.039
10,MOCS1 isoform 8 (UniProt Q9NZB8),-0.005
11,MAP3K4 (UniProt Q9Y6R4),-0.015
12,MAPKAPK2 (UniProt P49137),0.003
13,MAPK9 (UniProt P45984),-0.038
14,MCMBP isoform 2 (UniProt Q9BTE3),-0.111
15,MRPL15 (UniProt Q9P015),-0.007
16,MRPL10 isoform 2 (UniProt Q7Z7H8),-0.029
17,MORC3 (UniProt Q14149),0.007
18,LRRC40 (UniProt Q9H9A6),0.015
19,LARP4B (UniProt Q92615),-0.006
20,MAP1S (UniProt Q66K74),0.011

row,Target,log2 fold change
1,LTN1 isoform 3 (UniProt O94822),0.001
2,MCCC1 (UniProt Q96RQ3),-0.028
3,MAP2K1 (UniProt Q02750),-0.024
4,MORC2 (UniProt Q9Y6X9),-0.001
5,KNSTRN (UniProt Q9Y448),0.022
6,MORF4L1 isoform 2 (UniProt Q9UBU8),-0.034
7,KIF2C (UniProt Q99661),-0.005
8,MRPL30 isoform 2 (UniProt Q8TCC3),0
9,L3HYPDH (UniProt Q96EM0),-0.044
10,MED16 (UniProt Q9Y2X0),0.021
11,KIFC1 (UniProt Q9BW19),-0.009
12,MGAT5 (UniProt Q09328),-0.084
13,MICU2 (UniProt Q8IYU8),-0.019
14,MAPKAPK3 (UniProt Q16644),0.065
15,KIF4A (UniProt O95239),-0.013
16,MAP11 (UniProt Q8WVR3),0.105
17,KLC2 (UniProt Q9H0B6),-0.045
18,MAP2K5 (UniProt Q13163),-0.037
19,METTL7A (UniProt Q9H8H3),0.016
